Screening data: PubChem BioAssay, several laboratories
NALP1 inh = NALP1 inhibition | S. cerevisiae NALP1/ASC/caspase-1 growth, X-gal OD620, 72 h | inhibition, % at 10 µM | 280,000 compounds, 0.61% hits | AID 2071; in the data active = inhibition mostly above about 24%, no sharp cut-off; inactive = mostly below about 32%
PfHsp90 yeast 2 = reduces growth (ATP signal) of yeast expressing P. falciparum Hsp90. S. cerevisiae expressing PfHsp90, BacTiter-Glo ATP, 48 h; yeast lacking PDR1 and PDR3 efflux regulators. inhibition, % at 9.4 µM. 310,000 compounds, 0.32% hits. AID 504621;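 active = every replicate shows inhibition above about 80%, whatever the replicate mean, limit read from the data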;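 also: 0% = DMSO neutral controls and 100% = 20 µM radicicol positive controls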
TIM10 inh = growth inhibitors of TIM10 yeast strain; inhibition, % at 10 µM; S. cerevisiae TIM10 strain growth, BacTiter-Glo luminescence, 24 h; 330,000 compounds, 1.4% hits;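 active = inhibition of 40% or more at the single tested concentration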;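 also: wild-type TIM10 isogenic control strain grown at permissive 25 °C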
tim23-1 inh = inhibits growth of tim23-1 mutant yeast | inhibition, % at 20 µM | S. cerevisiae tim23-1 growth, BacTiter-Glo luminescence, 24 h | 330,000 compounds, 1.3% hits | AID 463212;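 active = growth inhibition of the mutant yeast at or above 50%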;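 also: temperature-sensitive mutant grown at 25 °C; plate controls were DMSO-treated mutant yeast for no effect and medium wells lacking yeast for full effect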
NALP3 yeast inh = NALP3 inhibition in yeast; Yeast reconstituted NLRP3/ASC/caspase-1, beta-gal luminescence, 24 h; inhibition, % at 10 µM; 330,000 compounds, 0.39% hits;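 active = inhibition of 50% or more; inactive = inhibition below 50%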;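 also: plate controls were induced DMSO wells for no effect and uninduced yeast grown without galactose for full effect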
tim10-1 inh = inhibits growth of tim10-1 mutant yeast | 330,000 compounds, 2.2% hits | inhibition, % at 20 µM | AID 463190 | S. cerevisiae tim10-1 ts strain growth, BacTiter-Glo, 24 h;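 active = inhibition of at least 40%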;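 also: mutant grown at 25 °C; 0% = DMSO wells with yeast and 100% = wells holding no yeast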
tim10-1 conf = tim10-1 yeast growth inhibition, confirmed; AID 463213; S. cerevisiae tim10-1 ts strain growth, BacTiter-Glo, 24 h; shares compounds with tim10-1 inh; inhibition, % at 20 µM; 7,400 compounds, 56% hits;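 active = inhibition of yeast growth at or above a set limit in either of two repeat tests at 20 µM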;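 also: tim10-1 mutant grown at permissive 25 °C to find synthetic lethal compounds; 0% = DMSO yeast wells and 100% = medium wells without yeast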
The depositor's hits bear a star; . = no result given. Hits are enriched below; roughly 4.2% of the tested compounds scored in any of these assays.

SMILES	NALP1 inh	PfHsp90 yeast 2	TIM10 inh	tim23-1 inh	NALP3 yeast inh	tim10-1 inh	tim10-1 conf
Cc1[nH]c(C)c(S(=O)(=O)N2CCCCC2)c1C(=O)N1CCCCC1	11	7	0	5	-6	17	.
Cc1cc(OCC(=O)Nc2sc3c(c2C#N)CC(C)(C)NC3(C)C)c(C(C)C)cc1Cl	-2	-11	18	25	26	47*	24
O=C1CN(C(=O)c2c(F)cccc2F)C(c2ccc(F)cc2)c2cc(Br)ccc2N1 (centres undefined)	9	12	7	26	-6	41*	29*
COc1ccc2cc(CCNC(=O)c3c(-c4ccccc4Cl)noc3C)c(=O)[nH]c2c1	.	12	8	12	14	41*	11
Cc1cc(=O)oc2c(C)c(OCC(=O)Nc3cccnc3)ccc12	30	4	-2	-1	11	10	.
Nc1cc2c(cc1Cl)-c1ccc([N+](=O)[O-])cc1C2=NO	.	-27	.	.	.	.	.
Cc1sc2ncnc(SCC(=O)N3CCC(c4noc5ccc(F)cc45)CC3)c2c1C	5	6	6	-34	8	50*	3
Cc1nc(-c2ccc(S(=O)(=O)Oc3ccccc3Cl)s2)cs1	37	19	28	19	13	22	.
CCOCC(=O)Nc1nc2ccc(OCC)cc2s1	6	29	4	34	-11	26	.
Cc1cc(C)c(OCC(=O)Nc2ccccc2N2CCOCC2)c(C)c1	-2	.	27	30	14	46*	32*
CC(C)CC(=O)Nc1ccc(Oc2ccc3c(c2)C(=O)NC3=O)cc1	-2	10	-12	-7	18	-12	.
Cc1ccc(C(=O)Nc2nc3ccccc3s2)s1	0	5	26	19	45	6	.
Cc1nc(N)sc1-c1csc(N(C)c2ccc(O)cc2)n1	-6	-1	11	13	7	26	.
COc1ccc(-c2cc(C(=O)N3CCCCCC3)c3cc(C)ccc3n2)cc1	-8	-2	9	44	27	40*	22
CCOC(=O)c1c(CSc2ccccc2)n(C)c2ccc(O)c(CN3CCOCC3)c12	-12	-1	21	39	19	44*	16
Cc1ccc(-c2ccc(=O)n(CC(=O)N3CCN(c4cc(Cl)ccc4C)CC3)n2)cc1	-13	.	13	37	5	43*	28
CN(CC(=O)Nc1c(Cl)cccc1Cl)C(=O)Cc1cccs1	.	-21	2	-8	4	3	.
COc1ccc(Nc2ccccc2N)cc1	-6	-11	27	36	39	47*	24
CCc1ccccc1N(CC)C(=O)C1CCN(c2ncnc3c2nc2n3CCCCC2)CC1	10	-6	17	33	12	42*	10
COc1ccc(C2/C=C\CN(C(=O)c3ccc(C)cc3)CC(=O)N2Cc2ccc(F)cc2)cc1 (centres undefined)	2	.	13	8	14	40*	21
O=C(CSc1nc2c(cnn2-c2cccc(Cl)c2)c(=O)[nH]1)NCCC1=CCCCC1	.	.	2	-1	1	-3	.
CCNC(=S)NNC(=O)c1cc(-c2cccnc2)nc2ccccc12	9	.	34	45	10	55*	41*
Cn1ncc2c(Nc3ccc(Cl)c(Cl)c3)ncnc21	7	-13	7	23	-4	22	.
Cc1cc2c(=O)n(Cc3ccco3)c(SCC(=O)c3ccc(Cl)s3)nc2s1	12	.	3	-3	3	9	.
Cc1cccc(C)c1NC(=O)NC1(C(=O)N2CCCCC2)CCCCC1	-7	14	-2	-8	9	-6	.
SMILES	NALP1 inh	PfHsp90 yeast 2	TIM10 inh	tim23-1 inh	NALP3 yeast inh	tim10-1 inh	tim10-1 conf
S=C(NCc1ccccc1)Nc1ccc(Cl)cc1	-8	-24	27	20	33	36	.
COc1ccc2c(c1)OC[C@H]1[C@@H]2N2C(=O)CNC(=O)[C@@]2(C)[C@H]1c1ccccc1	.	1	-5	-5	-5	4	.
Nc1ccc(Nc2ccc([N+](=O)[O-])cc2[N+](=O)[O-])cc1	-2	6	5	21	31	14	.
COc1ccc(C(=O)NC(=S)Nc2ccccc2N2CCOCC2)cc1Br	36	-27	27	48	17	35	.
COc1cc(Br)cc(/C=N/NC(=O)Cc2ccccc2)c1O	.	6	29	37	1	3	.
S=C(NCCC(c1ccccc1)c1ccccc1)Nc1ccc(Cl)cc1	11	18	34	27	30	55*	20
CC(C)c1ccc(NC(=O)Nc2cc3sccc3n2C)cc1	36	-6	18	28	25	42*	11
O=C(NC(CSSCC(NC(=O)c1ccccc1)C(=O)O)C(=O)O)c1ccccc1 (centres undefined)	-3	1	0	-1	8	-22	.
O=C(NCc1cccnc1)c1ccc(-c2cc(Cl)ccc2Cl)o1	14	-14	15	33	17	40*	30
Cc1nn(-c2ccccc2)c(N2CCCC2)c1/C=N/NC(=S)Nc1cc(C(F)(F)F)ccc1Cl	21	-34	-3	14	0	31	.
CCCN1CCN(C(=O)Cn2nc(CC)n3c(cc4sccc43)c2=O)CC1	3	-9	-10	-11	14	-23	.
O=C1CCC(C(=O)N2CCCO2)CN1Cc1cccc(C(F)(F)F)c1 (centres undefined)	27	3	-8	-9	13	13	.
c1ccc(C(c2ccccc2)c2ccn[nH]2)cc1	0	-7	2	24	0	44*	13
COc1ccc(OC)c(-c2cc(C(=O)N3CCc4ccccc4C3)no2)c1	5	.	23	38	7	41*	27
CCc1c(C(=O)NCc2ccccc2Cl)[nH]c(C)c1C(C)=O	11	2	-5	12	16	56*	-5
Cc1ccc(-c2cc(C(=O)NN=C3CCCC3)c3ccccc3n2)cc1	3	-13	22	42	20	44*	25
O=C(CCCCCCC(=O)NCc1ccccc1)NCc1ccccc1	0	-32	-2	14	1	7	.
CCC(=O)N1CCN(c2nc(CC)nc3sc4c(c23)CCCC4)CC1	14	16	-18	-15	-4	-42	.
COc1ccc(Br)cc1C(=O)Nc1cccc(C)c1	6	0	-11	4	28	4	.
COc1cc2c(cc1OC)C(COc1ccc(C(C)C)cc1)NCC2 (centres undefined)	37	-11	36	38	27	48*	21
Cc1ccc(-c2cc(NC(=O)c3ccccc3[N+](=O)[O-])n[nH]2)cc1	14	4	10	7	18	4	.
CCN1c2ccccc2-c2nc3ccccc3n2C1c1cccs1 (centres undefined)	47	-34	27	38	26	40*	17
Cc1cc(Nc2nc(Cl)c(Cl)cc2Cl)n(-c2ccccc2)n1	.	-13	29	45	16	45*	34*
